Laboratory results as given in PubChem BioAssay (NCI).
About 79,000 compounds went through this panel and 15% of them were active in at least one assay; those are over-represented in the sample as a whole. Activity calls are given as the source filed them. Cut-off read from the data, not from the text of the source: active = growth inhibition above about 70%; inactive = the rest.

Tests used:
[1] = NCI Yeast Anticancer Drug Screen. Data for the rad50 strain (AID 155);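 note: 0% = growth of vehicle-only cultures of the same strain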; conditions: S. cerevisiae rad50 strain growth inhibition; at 50.0 µM; active compounds read high
Outline: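 Inhibition values express reduced yeast growth in compound-treated cultures relative to vehicle-treated controls.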

[2] = NCI Yeast Anticancer Drug Screen. Data for the mec2-1 strain (AID 157); conditions: S. cerevisiae mec2-1 strain, at 50.0 µM, active compounds read high
Outline: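 Mutant yeast (mec2-1) grown with compound; growth inhibition relative to vehicle control reported.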

[3] = NCI Yeast Anticancer Drug Screen. Data for the sgs1 mgt1 strain (AID 161);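 note: 0% = growth of cultures given vehicle only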; conditions: S. cerevisiae sgs1 mgt1 strain, at 50.0 µM, active compounds read high
Outline: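 Yeast cells carrying a defined DNA-repair defect were exposed to test compounds. Growth inhibition was measured relative to vehicle-treated controls.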

[4] = NCI Yeast Anticancer Drug Screen. Data for the cln2 rad14 strain (AID 165);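 note: 0% = growth equal to vehicle treated cultures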; conditions: S. cerevisiae cln2 rad14 strain, at 50.0 µM, active compounds read high
Outline: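 Readout is yeast growth inhibition versus vehicle-treated controls, using a strain with cln2 and rad14 alterations exposed to compound.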

[5] = NCI Yeast Anticancer Drug Screen. Data for the bub3 strain (AID 167); conditions: S. cerevisiae bub3 mutant strain, at 50.0 µM, active compounds read high
Outline: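 Steps: expose the mutant yeast strain to compound; grow alongside vehicle-treated cultures; measure growth; express inhibition against the vehicle cultures.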

[6] = NCI Yeast Anticancer Drug Screen. Data for the mlh1 rad18 strain (AID 175); conditions: S. cerevisiae mlh1 rad18 strain growth inhibition; at 50.0 µM; active compounds read high
Outline: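 Genetically defined yeast (DNA repair-deficient) exposed to compounds; growth inhibition determined relative to vehicle.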

Measured: growth inhibition

CC(=O)NC1C(SC(=O)NCCCl)OC(COC(C)=O)C(OC(C)=O)C1OC(C)=O (stereo unspecified)
inactive: [1] -7.75% | [2] -8.6% | [3] -3.2% | [4] -16.8% | [5] -27.3% | [6] -4.3%

COc1ccc(C(C)OC)cc1OC (stereo unspecified)
inactive: [1] -15% | [2] -22.2% | [3] 15.6% | [4] -16.6% | [5] 8.7% | [6] -8.75%

Cc1c(N(C)C)ccc2c(=O)c3cccc(CC(=O)O)c3oc12
inactive: [1] 20% | [2] 21.7% | [3] -5.35% | [4] 8.6% | [5] -16.1% | [6] -5.05%

Cn1nc(C(=O)NN)c(=O)[nH]c1=O
inactive: [1] 10.9% | [2] -6.75% | [3] 0.8% | [4] -20.6% | [5] 6.6% | [6] 16.9%

CSc1cccc(N=C(C#N)C2=C(O)c3ccccc3C2=O)c1
inactive: [1] 21.1% | [2] 1.85% | [3] 9.65% | [4] 38.6% | [5] 21.5% | [6] 24.4%

OCC(CN1CCCCC1)(CN1CCCCC1)CN1CCCCC1
inactive: [1] -47.8% | [2] -68.7% | [3] -14.6% | [4] -7.05% | [5] -5.2% | [6] -32.4%

Oc1ccc(C2SCc3nc4ccccc4n32)cc1 (stereo unspecified)
inactive: [1] -7.85% | [2] -17.9% | [3] -35.9% | [4] -7.3% | [5] -45.1% | [6] -25.1%

O=C(NCCNCCCNC(=O)c1cc(-c2ccccc2)nc2ccccc12)c1cccc(O)c1O
inactive: [1] 8.4% | [2] 22.6% | [3] 33.1% | [4] 22.6% | [5] 49.5% | [6] 44.2%

CCOC(=O)c1c(C)[nH]c(-c2csc(N)n2)c1C
inactive: [1] -5.3% | [2] -1.65% | [3] 21.4% | [4] -55.7% | [5] -9.35% | [6] -14.8%

O=C1c2cc3c(-c4ccccc4)oc(-c4ccccc4)c3cc2C(=O)c2c(O)ccc(O)c21
inactive: [1] 1.2% | [2] -7.15% | [3] -20.6% | [4] -4.7% | [5] -5.75% | [6] 5.5%

O=C(Nc1ccc(F)cc1)c1ccc(Cl)cc1Cl
inactive: [1] -7.4% | [2] -28.4% | [3] -9% | [4] 13.7% | [5] -4.2% | [6] -2.35%

CCOC(=O)NCCNC(=O)OCC
inactive: [1] 8.8% | [2] 0.3% | [3] 1.45% | [4] 6.65% | [5] -11.7% | [6] 3.6%

Oc1cccc2c1N1CCN2CC1
inactive: [1] -2.15% | [2] 2.55% | [3] 11.2% | [4] 4.85% | [5] 9.6% | [6] 10.3%

COc1ccc2c(Cc3ccccc3O)cncc2c1O
inactive: [1] 0.9% | [2] 2.25% | [3] -4.75% | [4] -3.5% | [5] -5.9% | [6] 14.8%

COC(=O)C1=C(c2ccccc2)c2ccc3ccccc3c2C1c1ccccc1 (stereo unspecified)
inactive: [1] 40.1% | [2] -8.25% | [3] 22.9% | [4] 12.4% | [5] 6.15% | [6] 25.2%

Cc1cc(Cc2c(F)c(F)c(Cc3cc(C)no3)c(F)c2F)on1
inactive: [1] 8.35% | [2] 5.6% | [3] 8.85% | [4] 1.1% | [5] 0.4% | [6] 18.1%

COc1cc(C(=O)N(C)N(C)C)cc(OC)c1OC
inactive: [1] 6.6% | [2] -9.6% | [3] 13.4% | [4] 10.9% | [5] -2.85% | [6] -5.6%

O=c1[nH]c(=S)c2cncnc2n1C1OC(CO)C(O)C1O (stereo unspecified)
inactive: [1] 15.8% | [2] 11.8% | [3] -6.6% | [4] 10.2% | [5] -28.3% | [6] -26.4%

CCCCCCC(/C=C/c1ccc(Cl)c(Cl)c1)=N\Nc1ccccc1
inactive: [1] 3.55% | [2] -15.9% | [3] 14.8% | [4] -19.7% | [5] -4.3% | [6] -12.3%

COC1(C)CCC2(O)C(=O)OC3C(O)COC32O1 (stereo unspecified)
inactive: [1] -3.45% | [2] -4.9% | [3] 2.55% | [4] -1.3% | [5] -1.85% | [6] -4.55%

CN1c2ccccc2C(=O)NC12CCN(CCCC(=O)c1ccc(F)cc1)CC2
inactive: [1] 6.6% | [2] 6.95% | [3] 46.8% | [4] 35.6% | [5] 21.9% | [6] 7%

CC(=O)Nc1nc(NC(C)=O)c2[nH]c(CO)nc2n1
inactive: [1] -4.2% | [2] -10.4% | [3] -11.8% | [4] -33.6% | [5] -61.3% | [6] -11.7%

CCCC(CO)OC(=O)Nc1ccc(-c2ccccc2)cc1 (stereo unspecified)
inactive: [1] -7.75% | [2] -1.1% | [3] -2.15% | [4] -56% | [5] 27.4% | [6] 11.9%

Brc1ccccn1
inactive: [1] 35.5% | [2] 11% | [3] 6.2% | [4] -15.1% | [5] 28.3% | [6] 22.8%

N#CCC(=O)N/N=C(\C#N)c1ccccc1
inactive: [1] 8.65% | [2] 1.95% | [3] 0.55% | [4] -51.9% | [5] -18.1% | [6] 0.75%

CCCN(CCC)c1ccc(C(=O)c2ccccc2)cc1
inactive: [1] -12.4% | [2] -3% | [3] -1% | [4] -33.8% | [5] 18.6% | [6] -6%

CCN(CC)CCN(C(=Nc1ccccc1)N1CCCCC1)c1ccccc1
inactive: [1] 6.8% | [2] -35.2% | [3] -11.5% | [4] 19% | [5] 28.1% | [6] 19.4%

Cc1nc(=S)c2cnn(-c3ccccc3)c2[nH]1
inactive: [1] -15.4% | [2] -21.2% | [3] -3.9% | [4] -57.2% | [5] -27.1% | [6] -0.6%

CCc1ccc(NC(=O)C(c2ccccc2)c2ccccc2)cc1
inactive: [1] 8.6% | [2] 13.3% | [3] 2.35% | [4] 11.8% | [5] 20.6% | [6] -9.1%

CCC12OC3(CC)C4C(=O)OC1C1(CC)OC4(CC)C3C(=O)OC21
inactive: [1] -13.7% | [2] -5.6% | [3] 4.85% | [4] -5.75% | [5] 0.8% | [6] 13.3%

C=CS(=O)(=O)c1ccc(Nc2cc(S(=O)(=O)O)c(N)c3c2C(=O)c2ccccc2C3=O)cc1
inactive: [1] -20.2% | [2] -30.9% | [3] -4.1% | [4] 2.9% | [5] -19.3% | [6] -36.1%

CC(=C/c1ccccc1)/C=C1/SC(=S)N(C=C2C(=O)NC(=O)NC2=O)C1=O
inactive: [1] 54.9% | [2] 54.1% | [3] 32.4% | [4] 50.2% | [5] 50.5% | [6] 43.2%

CCOc1ccc(N=C2C=C(Nc3ccc(OCC)cc3)C(=Nc3ccc(OCC)cc3)C=C2Nc2ccc(OCC)cc2)cc1
inactive: [1] -17.7% | [2] -14.5% | [3] -24.2% | [4] -18.4% | [5] 2.35% | [6] -24.5%

O=C(/C=C/c1ccc(OCC(=O)N2CCN(c3ccccc3)CC2)cc1)c1ccc(Cl)cc1
inactive: [1] 13.6% | [2] 13.9% | [3] -5.8% | [4] 0.55% | [5] 2.7% | [6] -4.45%

CN(C)C(=Nc1ccccc1)N(C)N
inactive: [1] -1.2% | [2] 5.7% | [3] -12.9% | [4] 0.75% | [5] 1.9% | [6] 0.95%

CN(C)CCN(C)C(=N)N
inactive: [1] -10.3% | [2] -4.25% | [3] -6.45% | [4] -7.5% | [5] -6.55% | [6] -10.9%
